Assay outcomes from PubChem BioAssay.
Nrf2 inh = inhibitors of Nrf2 signaling; 2.1% of 360,000 active; Potency, µM (series often up to 46 µM), inactives show at the highest dose activity change, negative = inhibition, most hits filed as inhibitors; A549 ARE-Fluc reporter, luciferase luminescence, 18-24 h; further: potency means the concentration at half of the fitted maximal effect; on the % scale 0 is the no-effect control and ±100 the full control effect; nearly all actives have a fitted effect of over 60% in size
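Reporter: ARE-Fluc in A549. Exposure: 18-24 h, 37 °C, 5% CO2, 5% FBS OPTI-MEM. Readouts: fluorescent cytotoxicity (CellTiter-Fluor), then luminescent Nrf2 signal after BugLite.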
ELG1 DNA repair = blocks ELG1-dependent DNA repair in HEK293T cells; HEK293T ELG1-luciferase reporter, luminescence, 16 h; DNA damage induced by 5-fluorouridine; Potency, µM (titrated, usually from 46.1 µM), for inactives: top-dose activity change, negative = inhibition, usual class: inhibitors; 2.3% of 330,000 active; further: potency means the concentration at half of the fitted maximal effect; on the % scale 0 is the no-effect control and ±100 the full control effect; nearly all actives have a fitted effect of over 55% in size
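HEK293T cells expressing luciferase-tagged ELG1 (2,000/well) received 5-Fluorouridine plus compound or DMSO for 16 hr at 37 °C. Luciferase was read by ONE-Glo luminescence after 30 min at room temperature.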
Nrf2 ARE act = activators of Nrf2 (ARE) signaling | AREc32 ARE-luciferase reporter (MCF7-derived line), luminescence, 24 h | Potency, µM (doses to about 46.1 µM), for inactives: at the highest dose activation, usual class: activators | 0.31% of 410,000 active | AID 624171; further: potency means the concentration at half of the fitted maximal effect; % of control where 0% means no effect; nearly all actives have a fitted effect of over 65% in size
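Reporter line AREc32 (ARE-Fluc), seeded overnight in OPTI-MEM with 5% FBS; compound pin-transferred, 24 hr at 37 deg C, 5% CO2; luminescent read-out.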
A549 tox = counter-screen for Nrf2 inhibitors: cytotoxicity in A549 cells. A549 ARE-Fluc cells, CellTiter-Fluor viability, 18-24 h. Potency, µM (doses to about 46 µM), inactives show top-dose activity change, negative = cytotoxicity, hits mostly inhibitors. 0.16% of 390,000 active. AID 504648; further: potency means the concentration at half of the fitted maximal effect; on the % scale 0 is the no-effect control and ±100 the full control effect
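A549 ARE-Fluc cells in 5% FBS OPTI-MEM, 5000 cells/well, rested 2 h then exposed to compounds in concentration-response for 18-24 h at 37 °C. Viability by CellTiter-Fluor fluorescence (Ex 405/Em 525) after 30 min; luciferase luminescence (BugLite, 15 min, RT) read afterwards.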
IDH1 R132H inh = blocks human mutant IDH1 R132H enzyme; 0.093% of 390,000 active; IDH1-R132H enzyme, NADPH consumption, diaphorase/resazurin fluorescence; Potency, µM (doses to about 76.6 µM), for inactives: top-dose activity change, negative = inhibition, usual class: inhibitors; AID 602179; further: potency means the concentration at half of the fitted maximal effect; on the % scale 0 is the no-effect control and ±100 the full control effect; nearly all actives have a fitted effect of over 65% in size
Target sequence (O75874 whole entry R132H, stated change not applied): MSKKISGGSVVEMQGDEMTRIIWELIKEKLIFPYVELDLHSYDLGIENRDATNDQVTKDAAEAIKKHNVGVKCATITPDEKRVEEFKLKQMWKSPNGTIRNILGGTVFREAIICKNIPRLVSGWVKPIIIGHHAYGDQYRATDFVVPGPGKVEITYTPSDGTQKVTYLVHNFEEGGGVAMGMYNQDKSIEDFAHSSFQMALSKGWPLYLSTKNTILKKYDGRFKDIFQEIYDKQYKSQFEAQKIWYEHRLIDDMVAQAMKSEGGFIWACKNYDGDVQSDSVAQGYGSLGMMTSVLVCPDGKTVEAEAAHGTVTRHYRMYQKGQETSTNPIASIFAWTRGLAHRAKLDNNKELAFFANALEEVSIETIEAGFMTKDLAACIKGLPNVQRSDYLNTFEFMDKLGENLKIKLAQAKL
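IDH1-R132H (0.5 ug/mL dispensed) in pH 7.5 Tris buffer was preincubated 30 min with compound, then given a substrate mix of 0.016 mM NADPH and 2 mM alpha-KG for 80 min at room temperature; remaining NADPH was read by diaphorase/resazurin fluorescence.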
IDH1 autofl = autofluorescence interference, mutant IDH1 hit counter-screen | shares compounds with IDH1 R132H inh | Resorufin detection reagent fluorescence interference, cell-free | inhibition of signal, % at 51.2 µM | 750 tested, under 10 active;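 further: 0% = wells with normal resorufin and full inhibition = wells lacking resorufin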
WT IDH1 inh = inhibits human wild-type IDH1, mutant selectivity check. shares compounds with IDH1 R132H inh. WT IDH1 enzyme, NADPH diaphorase/resazurin fluorescence. Potency, µM (doses to about 115 µM), for the others: at the highest dose activity change, negative = inhibition, usual class: inhibitors. 9% of 750 active;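 further: potency means the concentration at half of the fitted maximal effect; 0% = full WT IDH1 enzyme control and full inhibition = no enzyme wells; nearly all actives have a fitted effect of over 55% in size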
Target sequence (O75874 whole entry, looked up): as the sequence (O75874 whole entry R132H, stated change not applied) above, with H132R counted along it
mIDH1 confirm = mutant IDH1 (human) inhibition, confirmed; Potency, µM (doses to about 76.6 µM), without a hit: at the highest dose activity change, negative = inhibition, usual class: inhibitors; 83% of 750 active; shares compounds with IDH1 R132H inh; IDH1 R132H enzyme, NADPH diaphorase/resazurin fluorescence; further: potency means the concentration at half of the fitted maximal effect; nearly all actives have a fitted effect of over 50% in size
* marks the source's active call; other numbers are inactive results; ? = inconclusive; nt = no result given; [ ] = another dose, or the depositor's remark. A selection: hits, their analogues and other compounds. The true share with any hit is near 3.8%. The call rests on the fitted dose curve; in most records, active means well fitted curve in the direction sought with a large enough effect; inconclusive means small, poorly fitted or top-dose-only effect, or another doubt; inactive means no such curve, though single readings can be large; an effect the other way counts as inactive or inconclusive.

SMILES | Nrf2 inh | ELG1 DNA repair | Nrf2 ARE act | A549 tox | IDH1 R132H inh | IDH1 autofl | WT IDH1 inh | mIDH1 confirm
Cc1nc2cc(C(F)(F)F)ccc2n1C1CCN(Cc2nnnn2Cc2ccc3c(c2)OCO3)CC1 | ? | 6.51µM* | -0.6% | 3.0% | ? | -3.9 | 14.0% | 15.8µM*
Cc1ccc(C[n+]2c(-c3ccc(C)cc3)cc(-c3ccc(C)cc3)cc2-c2ccc(C)cc2)cc1 | 5.17µM* | ? | -3.5% | 18.4µM* | 39.8µM* | -0.3 | 11.9% | 22.4µM*
O=c1[nH]c(O)c(/C=C2/C=CC(c3cc(Cl)ccc3Cl)=N2)c(=O)[nH]1 | ? | ? | 0.0% | -27.6% | 29.3µM* | 3.3 | 44.7µM* | 11.2µM*
COc1ccc(-n2c(/C=C/c3cccc(F)c3)nc3ccccc3c2=O)cc1Cl | nt | nt | 3.8% | -2.4% | -3.2% | nt | nt | nt
COC(=O)C1=C(C)NC(=S)NC1c1ccc(N(CCCl)CCCl)cc1Cl (stereo unspecified) | ? | nt | 0.2% | -17.7% | ? | 5.1 | 2.2% | 11.2µM*
Cn1c(O)c(C2=NNC(c3ccc(Cl)cc3)C2)c(=O)n(C)c1=O (stereo unspecified) | -25.2% | ? | 0.0% | 1.5% | 6.2% | nt | nt | nt
CCOc1ccccc1Oc1coc2cc(OC(=O)c3ccco3)ccc2c1=O | ? | ? | 1.1% | -0.1%[1.84 µM] | ? | -9.2 | 1.3% | 28.2µM*
Cn1c(=O)c2c(-c3ccccc3)n3c(c2n(C)c1=O)C(c1cc(Cl)ccc1O)Nc1ccccc1-3 (stereo unspecified) | -9.9% | nt | 4.6% | 3.2% | 39.8µM* | -4.2 | 5.1% | 14.1µM*
CC(C)CN(CC(C)C)c1ccc(C=C2C(=O)NC(=S)NC2=O)cc1[N+](=O)[O-] | ? | 6.6% | 6.3% | -8.9% | ? | -3.0 | -1.6% | 39.8µM*
O=C1NC(=O)C(=Cc2ccc(-c3ccc(S(=O)(=O)N4CCOCC4)cc3)o2)C(=O)N1 | -4.7% | ? | -0.2% | 0.1% | ? | nt | nt | nt
Cc1ccc(-c2cc(-c3ccc(C)cc3)[n+](-c3ccc(C(=O)O)cc3)c(-c3ccc(C)cc3)c2)cc1 | 9.1% | 13.1% | 1.3% | 0.6% | 5.4% | nt | nt | nt
COC(=O)[C@]1(C)N[C@H](CN(C)S(=O)(=O)c2ccc(-c3ccccc3)cc2)[C@@H]2C(=O)N(Cc3ccccc3)C(=O)[C@@H]21 | -25.6% | ? | -0.3% | -7.8% | -4.0% | nt | nt | nt
COc1ccc(-c2c3c(=O)n(C)c(=O)n(C)c3c3n2-c2ccccc2NC3c2ccccc2OC)cc1 (stereo unspecified) | -0.2% | nt | -0.9% | 7.5% | 44.7µM* | 0.2 | 2.9% | 6.31µM*
COC(=O)C1=C(c2ccc(-c3ccccc3)c(F)c2)C[C@@H]2CC[C@H]1N2C(=O)N1CCOCC1 | ? | -3.6% | 0.6% | 0.5% | 0.0% | nt | nt | nt
Clc1ccc(COC(Cn2ccnc2)c2ccc(Cl)cc2Cl)cc1 (stereo unspecified) | ? | -7.6% | 7.4% | -20.7% | ? | nt | nt | nt
Clc1ccc(C(c2ccc(Cl)cc2)n2cc[n+](CC(OCc3ccc(Cl)cc3Cl)c3ccc(Cl)cc3Cl)c2)cc1 (stereo unspecified) | ? | ? | -3.0% | ? | 17.8µM* | -8.4 | ? | 7.94µM*
COC(=O)C1=C(c2cccc(OCc3ccccc3)c2)C[C@@H]2CC[C@H]1N2C(=O)NCc1ccc(OC)c(OC)c1 | ? | ? | 2.2% | -3.3% | 14.1% | nt | nt | nt
Cc1onc(-c2ccccc2Cl)c1C(=O)NCc1ccc2c(c1)cc(C)n2C | -5.7% | ? | 0.5% | -0.8% | 11.3% | nt | nt | nt
O=C(O)c1cn(Cc2ccccc2)nc1-c1ccccc1 | 0.7% | 1.4% | -0.2% | -2.8% | 17.8% | nt | nt | nt
COC(=O)C1=C(c2ccc(-c3ccccc3)c(F)c2)C[C@@H]2CC[C@H]1N2C(=O)N1CCC(O)CC1 | ? | ? | 4.0% | -1.3% | 20.4% | nt | nt | nt
CC(=O)[C@H]1CC[C@H]2[C@@H]3CC=C4C[C@@H](OS(=O)(=O)O)CC[C@]4(C)[C@H]3CC[C@]12C | -8.9% | nt | -0.6% | -3.6% | 39.8µM* | 10.0 | -2.5% | 39.8µM*
CCCCOc1ccc(CC2C(=O)N(C)C(=O)N(C)C2=O)cc1 | 0.3% | -3.3% | -0.2% | 7.6% | ? | -0.6 | 114.2% | 44.7µM*
CN1C(=O)/C(=C\c2ccc(N3CCCCCC3)cc2)C(=O)NC1=S | -1.8% | -4.2% | -0.7% | -9.9% | 46.5µM* | -12.3 | -3.9% | 22.4µM*
Cc1ccccc1-c1nn2c(=O)cc(CN3CCN(C(=O)COc4ccccc4Cl)CC3)nc2s1 | nt | nt | 11.0% | -9.1% | 4.1% | nt | nt | nt
O=C(O)CSCC(=O)N(Cc1ccccc1)c1nc(-c2ccccc2)c(-c2ccccc2)s1 | ? | -2.5% | -0.4% | -0.4% | ? | 3.5 | 4.6% | 39.8µM*
O=C(COc1cc(Cl)ccc1Cl)Nc1ccc(Cl)cc1C(=O)c1ccccc1 | 6.1% | nt | -0.2% | 0.0% | -4.3% | nt | nt | nt
CCOc1ccc(C2c3c(-c4ccccc4O)n[nH]c3C(=O)N2Cc2ccncc2)cc1 (stereo unspecified) | -8.1% | nt | 0.5% | -1.7% | ? | -4.6 | 1.0% | 39.8µM*
O=C1NC(=O)C(=Cc2ccc(-c3ccc(Cl)cc3)o2)C(=O)N1 | ? | ? | 3.1% | -12.9% | ? | 3.5 | 2.5% | 39.8µM*
Cc1ccc(-c2cc(C(F)F)n3ncc(C(=O)N4CCc5ccccc5C4)c3n2)cc1 | ? | -11.7% | 0.9% | -1.5% | -3.0% | nt | nt | nt
CC(C)N(Cc1nccn1C)C(=O)CCc1nnc(CCCc2ccccc2)o1 | ? | ? | 4.4% | -8.2% | -4.6% | nt | nt | nt
